High-throughput results as filed in PubChem BioAssay.
Shown are actives, neighbours in structure and some others; about 2.5% of the full set was active somewhere.
GRK2 aptamer HTS = human GRK2 inhibition via aptamer displacement. P25098. bead flow cytometry, FAM-aptamer displacement from GRK2. inhibition of aptamer binding, % at 10 µM. 0.59% of 330,000 active. AID 488847;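 active = inhibition of aptamer binding above 40%, roughly 3 SD of noise, on plates passing a quality check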;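 note: median bead fluorescence of bound FAM aptamer so fluorescent compounds give negative values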
Target sequence (P25098 whole entry, looked up): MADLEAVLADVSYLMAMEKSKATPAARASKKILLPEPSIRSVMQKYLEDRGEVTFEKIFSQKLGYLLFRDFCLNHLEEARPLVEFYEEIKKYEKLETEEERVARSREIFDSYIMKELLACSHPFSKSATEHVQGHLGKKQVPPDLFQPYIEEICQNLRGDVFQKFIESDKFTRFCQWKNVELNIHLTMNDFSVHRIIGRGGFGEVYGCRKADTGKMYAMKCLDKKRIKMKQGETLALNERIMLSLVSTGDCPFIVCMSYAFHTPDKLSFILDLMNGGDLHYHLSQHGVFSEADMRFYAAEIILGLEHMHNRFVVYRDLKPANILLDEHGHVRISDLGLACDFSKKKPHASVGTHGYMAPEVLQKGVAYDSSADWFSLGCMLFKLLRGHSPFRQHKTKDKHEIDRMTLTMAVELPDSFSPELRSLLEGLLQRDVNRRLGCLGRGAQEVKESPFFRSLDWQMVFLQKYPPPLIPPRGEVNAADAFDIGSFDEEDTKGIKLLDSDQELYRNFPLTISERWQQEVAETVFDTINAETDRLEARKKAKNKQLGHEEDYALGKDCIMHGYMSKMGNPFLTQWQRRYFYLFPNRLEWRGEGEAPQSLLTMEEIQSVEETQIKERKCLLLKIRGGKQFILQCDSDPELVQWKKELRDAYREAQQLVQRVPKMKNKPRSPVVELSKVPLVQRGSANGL
MEKK2 WT-MEK5 = raises or lowers MEK5 binding to wildtype human MEKK2 PB1 domain; AID 1531; bead flow cytometry, Alexa488-MEK5 binding to MEKK2 WT; actives lie on both sides; 1.1% of 290,000 active; binding response (% of control), % at 10 µM; in the data active = binding response below about 67% or above about 130%
MEKK2 mut-MEK5 = signal of MEK5 binding to mutant human MEKK2 PB1 domain | AID 1530 | percent response, % at 10 µM | 0.35% of 290,000 active | bead flow cytometry, Alexa488-MEK5 binding to MEKK2 mutant; in the data active = percent response above about 24%, passing the limit was not always enough
MEKK3 PB1 HTS = modulators (inhibitors or enhancers) of MEK5 binding to human MEKK3 PB1 domain; Q99759; bead-based flow cytometry, Alexa488-MEK5 binding to MEKK3; actives lie on both sides; 0 = blocked by unlabeled MEK5, 100 = vehicle; binding response (% of control), % at 10 µM; 1.4% of 290,000 active;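 active = binding response more than 3 SD above or below the average of its plate-row segment, actives on both sides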;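 note: Alexa488 bead fluorescence after subtracting the streptavidin-only scavenger bead signal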
MEKK2wt confirm = raises or lowers MEK5 binding to wildtype human MEKK2, retest; bead flow cytometry, Alexa488-MEK5 binding to MEKK2 WT; actives lie on both sides; shares compounds with MEKK3 PB1 HTS; binding response (% of control), % at 10 µM; 2.4% of 5,900 active; in the data active = binding response below about 16% or above about 210%; inactive = in between
MEKK2mut-MEK5 = signal of MEK5 binding to mutant human MEKK2, retest; shares compounds with MEKK3 PB1 HTS; bead flow cytometry, Alexa488-MEK5 binding to MEKK2 mutant; percent response, % at 10 µM; 2% of 5,900 active; AID 1893; in the data active = percent response mostly above about 71%, no sharp cut-off; inactive = mostly below about 38%;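 note: higher means compound restores mutant binding toward wildtype level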
MEKK3 confirm = confirmation of inhibitors of MEK5 binding to human MEKK3. shares compounds with MEKK3 PB1 HTS. bead flow cytometry, Alexa488-MEK5 binding to MEKK3; active compounds read low. binding response (% of control), % at 10 µM. 1.8% of 5,900 active. AID 1894;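 active = binding response below 72% of control, or above a set upper limit, though filed actives all read lower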;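 note: lower values mean stronger disruption of MEK5 binding to MEKK3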
Numbers stand for hits; i = inactive; nt = no result given; ! = a repeat was not active; [ ] = remark or other dose.

SMILES | GRK2 aptamer HTS | MEKK2 WT-MEK5 | MEKK2 mut-MEK5 | MEKK3 PB1 HTS | MEKK2wt confirm | MEKK2mut-MEK5 | MEKK3 confirm
CCOCCCNC(=O)C1CCN(C(=O)N(C)C)CC1 | i | i | i | i | nt | nt | nt
O=S(=O)(c1ccccc1)N1CCN(C(=S)Nc2ccc(F)cc2)CC1 | i | i | i | 134 | i | i | i
N#Cc1cc([N+](=O)[O-])ccc1NC(=O)COC(=O)C1CCC(=O)N1 (stereo not drawn) | i | nt | nt | nt | nt | nt | nt
Cc1nc2cc(NC(=O)COc3ccc(C#N)cc3)ccc2n1-c1ccccc1 | i | 2.0[inhibitor] | i | 2.0[inhibitor] | i | i | i
CN(C)/C=N/c1cc(=O)[nH]c(=O)n1Cc1ccccc1 | nt | i | i | i | nt | nt | nt
Cc1ccc(-c2nnn(CC(=O)N(C)C3CCCCC3)n2)o1 | i | i | i | i | nt | nt | nt
Fc1ccc(CSc2ncnc3scc(-c4ccccc4)c23)cc1 | i | i | 52 | i | i | i | i
Cc1ccc2nc(N(CCCN(C)C)C(=O)c3ccc4c(c3)CCCC4)sc2c1 | i | 191 | i | i | i | i | i
CC(=O)c1cccc(NC2c3ccccc3C(=O)N2Cc2ccco2)c1 (stereo not drawn) | i | i | i | 134 | i | i | i
CC1CCCN(C(=O)CSc2nnc(-c3cccnc3)n2C2CCCCC2)C1 (stereo not drawn) | i | i | i | i | nt | nt | nt
Cc1ccc(-c2cc3ccccc3nc2N2CCOCC2)cc1 | i | i | i | 75[inhibitor] | i | i | i
COc1ccc(NC(=O)COc2ccc3c(c2)CCC3)cc1 | i | i | i | i | nt | nt | nt
COc1ccc(-c2c(-c3ccccc3)c(C(=O)C(=O)NCCCN(C)C)n3ccc4cc(OC)c(OC)cc4c23)cc1OC | i | 140.0 | i | i | i | i | i
OC(COc1cccc2ccccc12)CN1CCN(c2ccc(Cl)cc2)CC1 (stereo not drawn) | i | 144! | i | i | i | i | i
CCNC(=O)c1cc2c(=O)n3cccc(C)c3nc2n(Cc2ccc(C)cc2)c1=N | i | i | i | i | nt | nt | nt
CNc1ccc(Br)cc(C(=O)/C=C/c2ccc3c(c2)OCO3)c1=O | i | 66.0[inhibitor] | i | i | i | i | i
COc1ccc(-n2c(=O)c3ccccc3n(CC(=O)Nc3cccc(OC)c3)c2=O)cc1 | i | i | i | 50[inhibitor] | i | i | i
c1ccc(CNc2nc(NCc3ccccc3)c3ccccc3n2)cc1 | nt | 262 | 140 | i | 256 | 116 | i
COc1ccc(OCC(O)Cn2c(=N)n(CCN3CCCCC3)c3ccccc32)cc1 (stereo not drawn) | i | i | i | i | nt | nt | nt
Cc1cccnc1NC(=O)c1csnn1 | i | 30[inhibitor] | i | 65[inhibitor] | i | i | i
O=[N+]([O-])c1ccccc1N/N=C/c1c[nH]c2ccccc12 | i | i | i | i | nt | nt | nt
COc1ccc(OC)c(NC(=O)CC2SC(=Nc3ccc(F)cc3)N(CCC3=CCCCC3)C2=O)c1 (stereo not drawn) | i | i | i | 139.0 | i | i | i
COc1ccc(NC(=O)c2cccc(OC(F)F)c2)cc1Cl | i | i | i | i | nt | nt | nt
CCOC(=O)N1CCN(C(=O)C2CCN(CC3CCCCC3)CC2)CC1 | i | i | i | i | nt | nt | nt
C[C@@H]1C=CC(=O)O[C@@H]1c1ccc(C(F)(F)F)cc1 | nt | i | i | i | nt | nt | nt
SMILES | GRK2 aptamer HTS | MEKK2 WT-MEK5 | MEKK2 mut-MEK5 | MEKK3 PB1 HTS | MEKK2wt confirm | MEKK2mut-MEK5 | MEKK3 confirm
NS(=O)(=O)c1ccc(NC(=O)c2cc(Cl)ccc2Cl)cc1 | i | nt | nt | nt | nt | nt | nt
CCOc1cc(NC(=S)Nc2cccc(C)c2)c(OCC)cc1NC(=O)CC(C)C | nt | i | i | i | nt | nt | nt
CNc1ccc(Br)cc(C(=O)/C=C/c2ccc(OC)cc2)c1=O | i | i | i | i | nt | nt | nt
Cc1ccc[n+](CC(=O)c2ccccc2)c1 | i | i | i | i | nt | nt | nt
Cc1cc(N)n(-c2ccccc2)n1 | i | nt | nt | nt | nt | nt | nt
Oc1ccc(Cc2ncc(C(F)(F)F)cc2Cl)cc1 | i | i | i | i | nt | nt | nt
CN(C)CCCN(CCCNC(=O)/C=N/O)Cc1ccccc1 | i | 179 | 80 | i | i | i | i
COc1cccc(CNCCc2c[nH]c3ccccc23)c1OCc1ccccc1 | i | 165 | 58 | i | i | i | i
O=c1[nH]c(SCc2ccccc2[N+](=O)[O-])nc2nc[nH]c12 | i | i | i | 45[inhibitor] | i | i | i
CCOc1ccc(NC(=O)c2ccc(OC)cc2)cc1 | i | i | i | 126.0 | i | i | i
CCCCCOc1ccc(NS(C)(=O)=O)cc1 | i | nt | nt | nt | nt | nt | nt
CCOc1cccc(CNCc2ccc(C(=O)O)cc2)c1 | i | i | i | 50[inhibitor] | i | i | i
Cc1ccc(Cn2cc(/C=N/Nc3ccc([N+](=O)[O-])cn3)c3ccccc32)cc1 | i | 53.0[inhibitor] | i | i | i | i | i
Clc1ccccc1CN1CCc2sccc2C1 | i | 0.0![inhibitor] | i | 70[inhibitor] | i | i | i
CC1COc2c(N3CCN(C)CC3)c(F)cc3c(=O)c(C(=O)O)cn1c23 (stereo not drawn) | i | i | i | i | nt | nt | nt
COc1ccc(S(=O)(=O)N2CCOC2CNC(=O)C(=O)NCc2ccco2)cc1OC (stereo not drawn) | i | i | i | i | nt | nt | nt
COc1cccc(C(=O)Nc2ccc(-n3nncc3C(C)(C)C)cc2)c1 | i | i | i | i | nt | nt | nt
CCOC(=O)Cc1cc(=O)n2[nH]c(C)c(-c3ccc(Cl)cc3)c2n1 | i | i | i | i | nt | nt | nt
Cc1ccc(C)c(NC(=O)c2cc(-c3ccccc3)nn2-c2ccccc2)c1 | i | i | i | 60[inhibitor] | i | i | i
O=C(O)CCC(=O)N1N=C(c2ccc(Br)cc2)CC1c1cccs1 (stereo not drawn) | i | i | i | i | nt | nt | nt
Cc1ccc(NC(=O)CSC2=C(C#N)C(c3ccc4c(c3)OCO4)CC(=O)N2)cc1C (stereo not drawn) | i | i | i | 81[inhibitor] | i | i | i
COc1ccc(C(=O)NCc2csc(-c3cccs3)n2)cc1 | i | i | i | i | nt | nt | nt
CSc1ccc(C(=O)C2CCCN(C(=O)c3cccnc3SC)C2)cc1 (stereo not drawn) | i | i | i | i | nt | nt | nt
S=C(NCCN1CCOCC1)Nc1ccc(Nc2ccccc2)cc1 | i | i | i | i | nt | nt | nt
CCOC(=O)CCC(NC(=O)CCCC(=O)NC(CCC(=O)OCC)C(=O)OCC)C(=O)OCC (stereo not drawn) | i | i | i | 129 | i | i | i
CC(=O)ONC(=Nc1ccccc1)c1nonc1N | i | i | i | 47[inhibitor] | i | i | i
S=c1[nH]nc(COc2ccc(Cl)cc2)n1Cc1ccco1 | i | i | i | 155.0 | i | i | i
CC(C)CC(N=Cc1c(O)c2ccccc2oc1=O)C(=O)O (stereo not drawn) | i | i | i | 73[inhibitor] | i | i | i
